This is part of a sample that, as a whole, favours compounds with a hit. Of some 83,000 tested, about 20% had one in any assay.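 In brief: 96-well plates, 48 h treatment, single concentration, percent growth endpoint.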 Calls of active or inactive are those of the source. How the source made its calls: active means growth percent below 10; inactive means the rest.
Legend:
Assay in all cases: NCI-60 one-dose screen, 48 h (100 = growth as untreated, 0 = no growth, -100 = all killed)
Conditions in all cases: 10 µM unless noted
HCT-15 colon = tested on: HCT-15 colon
HT29 colon = tested on: HT29 colon
SNB-75 CNS = tested on: SNB-75 CNS
SNB-19 CNS = tested on: SNB-19 CNS
U251 CNS = tested on: U251 CNS
PC-3 prostate = tested on: PC-3 prostate
SK-MEL-5 melanoma = tested on: SK-MEL-5 melanoma
UACC-62 melanoma = tested on: UACC-62 melanoma
LOX IMVI melanoma = tested on: LOX IMVI melanoma
SK-MEL-28 melanoma = tested on: SK-MEL-28 melanoma
SK-MEL-2 melanoma = tested on: SK-MEL-2 melanoma
EKVX NSCLC = tested on: EKVX NSCLC
SN12C renal = tested on: SN12C renal
UO-31 renal = tested on: UO-31 renal
TK-10 renal = tested on: TK-10 renal
ACHN renal = tested on: ACHN renal
CAKI-1 renal = tested on: CAKI-1 renal
A498 renal = tested on: A498 renal
CCRF-CEM leukemia = tested on: CCRF-CEM leukemia
MOLT-4 leukemia = tested on: MOLT-4 leukemia

Measured: growth

O=C1Nc2ccc(Cl)cc2/C1=C\c1c(-c2ccc(F)cc2)nc2ccccn12
inactive: HCT-15 colon 21.4% | SNB-19 CNS 41.6% | U251 CNS 23.2% | PC-3 prostate 18.8% | SK-MEL-2 melanoma 66.2% | EKVX NSCLC 33.8% | TK-10 renal 82.8% | ACHN renal 31.4% | CAKI-1 renal 40.2%
active: HT29 colon 0.999% | SNB-75 CNS -49.4% | SK-MEL-5 melanoma -28.4% | UACC-62 melanoma 7.95% | LOX IMVI melanoma -30.1% | SK-MEL-28 melanoma 6.38% | SN12C renal 6.4% | UO-31 renal 6.63% | A498 renal -18% | CCRF-CEM leukemia 5.38%

CC1=CCC2C1CC=C(C)C(CC[C@H]1[C@@](C)(O)CCC3OC(C)(C)[C@H](OC(=O)c4ccccc4)CC[C@@]31C)C2(C)C (stereo partly drawn)
inactive: HCT-15 colon 81.9% | HT29 colon 76.6% | SNB-75 CNS 75.9% | SNB-19 CNS 105% | U251 CNS 61.2% | PC-3 prostate 26.2% | SK-MEL-5 melanoma 79.9% | UACC-62 melanoma 67.4% | LOX IMVI melanoma 67% | SK-MEL-28 melanoma 109% | SK-MEL-2 melanoma 81.3% | EKVX NSCLC 69.6% | SN12C renal 80.6% | UO-31 renal 80.8% | TK-10 renal 97.5% | ACHN renal 94.1% | CAKI-1 renal 67.7% | A498 renal 110%

O=C1OCC2=C1C(c1ccccc1)c1cc3c(cc1N2CCO)OCO3 (stereo not drawn)
active: SK-MEL-5 melanoma -12.3% | A498 renal 6.06%
inactive: HCT-15 colon 24% | HT29 colon 12.5% | SNB-75 CNS 31.4% | SNB-19 CNS 36% | U251 CNS 20.3% | PC-3 prostate 24.5% | UACC-62 melanoma 28.9% | LOX IMVI melanoma 37% | SK-MEL-28 melanoma 50.5% | SK-MEL-2 melanoma 14.6% | EKVX NSCLC 35.4% | SN12C renal 39% | UO-31 renal 43.9% | TK-10 renal 63.4% | ACHN renal 36.5% | CAKI-1 renal 35.8%

C=C(C)[C@@H]1CC[C@]2(C(=O)NC(COC(=O)C(Cl)Cl)(COC(=O)C(Cl)Cl)COC(=O)C(Cl)Cl)CC[C@]3(C)[C@H](CC[C@@H]4[C@@]5(C)CC[C@H](OC(C)=O)C(C)(C)[C@@H]5CC[C@]43C)[C@@H]12
active: HT29 colon 4.68% | MOLT-4 leukemia 6.2%
inactive: HCT-15 colon 27.9% | SNB-75 CNS 81.2% | SNB-19 CNS 70.6% | U251 CNS 23.4% | PC-3 prostate 11.1% | SK-MEL-5 melanoma 62.1% | UACC-62 melanoma 81% | LOX IMVI melanoma 32.4% | SK-MEL-28 melanoma 86.9% | SK-MEL-2 melanoma 76.5% | EKVX NSCLC 57.7% | SN12C renal 37% | UO-31 renal 55.4% | TK-10 renal 75.8% | ACHN renal 51.1% | CAKI-1 renal 48.4% | A498 renal 99.5% | CCRF-CEM leukemia 18.3%

Cc1[nH]c2ccccc2c1C1=CC(=O)C=CC1=O
inactive: HCT-15 colon 74.6% | HT29 colon 105% | SNB-75 CNS 82.8% | SNB-19 CNS 93% | U251 CNS 72.4% | PC-3 prostate 79.3% | SK-MEL-5 melanoma 85.6% | UACC-62 melanoma 75.9% | LOX IMVI melanoma 79.1% | SK-MEL-28 melanoma 104% | SK-MEL-2 melanoma 93.7% | EKVX NSCLC 107% | SN12C renal 90.8% | UO-31 renal 59.5% | TK-10 renal 92.2% | ACHN renal 58.7% | CAKI-1 renal 96.8% | A498 renal 121% | CCRF-CEM leukemia 28.4%

O=C(N/N=C/c1ccc([N+](=O)[O-])o1)c1ccc(O)cc1
active: SK-MEL-5 melanoma 2.57%
inactive: HCT-15 colon 42.9% | HT29 colon 17.1% | SNB-75 CNS 84.7% | SNB-19 CNS 54% | U251 CNS 34% | PC-3 prostate 87.4% | UACC-62 melanoma 47.5% | LOX IMVI melanoma 12.9% | SK-MEL-28 melanoma 77.7% | SK-MEL-2 melanoma 24.1% | EKVX NSCLC 71.2% | SN12C renal 29.4% | UO-31 renal 84.7% | TK-10 renal 125% | ACHN renal 66.5% | CAKI-1 renal 88.3% | A498 renal 112% | CCRF-CEM leukemia 34.6%

Cc1ccccc1NC(=O)c1sc2nc3c(cc2c1N)C(=O)CCC3
inactive: HCT-15 colon 32.8% | HT29 colon 21.1% | SNB-75 CNS 13.1% | SNB-19 CNS 46.1% | U251 CNS 49% | PC-3 prostate 30.3% | SK-MEL-5 melanoma 18.6% | UACC-62 melanoma 36.9% | LOX IMVI melanoma 47.4% | SK-MEL-28 melanoma 52.8% | SK-MEL-2 melanoma 58.6% | EKVX NSCLC 87.5% | SN12C renal 64.5% | UO-31 renal 77.5% | TK-10 renal 81.2% | ACHN renal 49.3% | CAKI-1 renal 55.4% | A498 renal 31.3% | CCRF-CEM leukemia 30.3% | MOLT-4 leukemia 67.5%

O=C(N/N=C/c1ccc([N+](=O)[O-])cc1)c1ccccc1Nc1ccnc(C(F)(F)F)c1
inactive: HCT-15 colon 89.9% | HT29 colon 101% | SNB-75 CNS 77.2% | SNB-19 CNS 82.4% | U251 CNS 88.7% | PC-3 prostate 72.9% | UACC-62 melanoma 57.6% | LOX IMVI melanoma 78.2% | SK-MEL-28 melanoma 104% | SK-MEL-2 melanoma 58.5% | EKVX NSCLC 67.5% | SN12C renal 83.9% | UO-31 renal 67.8% | TK-10 renal 83.4% | ACHN renal 82.6% | CAKI-1 renal 76.4% | CCRF-CEM leukemia 77.9% | MOLT-4 leukemia 86.3%
active: SK-MEL-5 melanoma -99% | A498 renal -26.1%

S=C(Cc1ccccc1)N1CCN(c2ccccc2Cl)CC1
inactive: HCT-15 colon 106% | HT29 colon 100% | SNB-75 CNS 96.8% | SNB-19 CNS 116% | U251 CNS 99.2% | PC-3 prostate 86.6% | SK-MEL-5 melanoma 90.9% | UACC-62 melanoma 86.2% | LOX IMVI melanoma 105% | SK-MEL-28 melanoma 119% | SK-MEL-2 melanoma 99.7% | EKVX NSCLC 94.5% | SN12C renal 107% | UO-31 renal 82.4% | TK-10 renal 116% | ACHN renal 108% | CAKI-1 renal 85.2% | A498 renal 90.7% | CCRF-CEM leukemia 89.1% | MOLT-4 leukemia 82.1%

CCN1C(=O)N(CC)C2C1N=C(SC)N2/N=C/C=C/c1ccccc1OC (stereo not drawn)
active: HCT-15 colon 7.58% | HT29 colon 3.96% | SK-MEL-5 melanoma 0.74%
inactive: SNB-75 CNS 44.6% | SNB-19 CNS 15.4% | U251 CNS 16.1% | PC-3 prostate 18.4% | UACC-62 melanoma 30.5% | LOX IMVI melanoma 14.6% | SK-MEL-28 melanoma 51.5% | SK-MEL-2 melanoma 26.5% | EKVX NSCLC 23.4% | SN12C renal 26.5% | UO-31 renal 41.8% | TK-10 renal 46.8% | ACHN renal 23.2% | CAKI-1 renal 25% | A498 renal 15.1% | CCRF-CEM leukemia 12.5% | MOLT-4 leukemia 14.7%

Fc1ccc(-c2nc(-c3ccc(-c4nc5ccc(F)cc5[nH]4)cc3)no2)cc1
inactive: HCT-15 colon 86.1% | HT29 colon 84.7% | SNB-75 CNS 57.6% | SNB-19 CNS 82.5% | U251 CNS 82.9% | PC-3 prostate 68.7% | SK-MEL-5 melanoma 74.4% | UACC-62 melanoma 75.5% | LOX IMVI melanoma 43.5% | SK-MEL-28 melanoma 80.5% | SK-MEL-2 melanoma 102% | EKVX NSCLC 85.1% | SN12C renal 84.3% | UO-31 renal 84.4% | TK-10 renal 119% | ACHN renal 71% | CAKI-1 renal 81.3% | A498 renal 79.6% | CCRF-CEM leukemia 74.9% | MOLT-4 leukemia 94.8%

COc1ccc(NC(=O)c2sc3c(=O)[nH]c(C(F)(F)F)nc3c2C)cc1
inactive: HCT-15 colon 104% | HT29 colon 103% | SNB-75 CNS 93.7% | SNB-19 CNS 112% | U251 CNS 98.6% | PC-3 prostate 90.5% | SK-MEL-5 melanoma 106% | UACC-62 melanoma 98.9% | LOX IMVI melanoma 101% | SK-MEL-28 melanoma 109% | SK-MEL-2 melanoma 91.5% | EKVX NSCLC 83.8% | SN12C renal 99.8% | UO-31 renal 74.2% | TK-10 renal 104% | ACHN renal 102% | CAKI-1 renal 85.4% | A498 renal 108% | CCRF-CEM leukemia 90% | MOLT-4 leukemia 89.7%

COc1ccc(-c2nc3c(c(-c4ccc(Cl)cc4)nn3-c3ccccc3)c(-c3ccc(O)cc3)c2C#N)cc1
inactive: HCT-15 colon 29.7% | HT29 colon 23% | SNB-75 CNS 35.1% | SNB-19 CNS 62.1% | U251 CNS 33.7% | PC-3 prostate 23.9% | SK-MEL-5 melanoma 42.9% | UACC-62 melanoma 56.9% | LOX IMVI melanoma 12.4% | SK-MEL-28 melanoma 59.2% | SK-MEL-2 melanoma 62.4% | EKVX NSCLC 49.6% | UO-31 renal 36.8% | TK-10 renal 93.7% | ACHN renal 50.7% | CAKI-1 renal 40.1% | A498 renal 61.4% | CCRF-CEM leukemia 12.6% | MOLT-4 leukemia 14.4%
active: SN12C renal -26.7%

CCN1C(=O)/C(=C/N2N=C(c3ccc(Cl)cc3)CC2c2ccc(OC)cc2)SC1=S (stereo not drawn)
inactive: HCT-15 colon 87.8% | HT29 colon 79.8% | SNB-75 CNS 82.8% | SNB-19 CNS 92.9% | U251 CNS 81.9% | PC-3 prostate 78.6% | SK-MEL-5 melanoma 99.4% | UACC-62 melanoma 70.8% | LOX IMVI melanoma 84.5% | SK-MEL-28 melanoma 103% | SK-MEL-2 melanoma 84.4% | EKVX NSCLC 93.6% | SN12C renal 86.2% | UO-31 renal 71.1% | TK-10 renal 102% | ACHN renal 94.1% | CAKI-1 renal 91.6% | A498 renal 64.4% | CCRF-CEM leukemia 100% | MOLT-4 leukemia 73.4%

COc1cccc(-c2cc(-c3cccs3)c(C#N)c(=O)[nH]2)c1
inactive: HCT-15 colon 97.8% | HT29 colon 116% | SNB-75 CNS 98.4% | SNB-19 CNS 99.9% | U251 CNS 100% | PC-3 prostate 103% | SK-MEL-5 melanoma 107% | UACC-62 melanoma 96.3% | LOX IMVI melanoma 99.5% | SK-MEL-28 melanoma 115% | SK-MEL-2 melanoma 107% | EKVX NSCLC 106% | SN12C renal 103% | UO-31 renal 89.4% | TK-10 renal 122% | ACHN renal 102% | CAKI-1 renal 96.8% | A498 renal 100% | CCRF-CEM leukemia 100% | MOLT-4 leukemia 107%

COc1cc(C2CC(c3ccccc3)=NN2C=O)ccc1Oc1nc2c(c(=O)n(C)c(=O)n2C)n1C (stereo not drawn)
inactive: HCT-15 colon 87.9% | HT29 colon 69.9% | SNB-75 CNS 92% | SNB-19 CNS 61.9% | U251 CNS 86.5% | PC-3 prostate 72.8% | SK-MEL-5 melanoma 59.2% | UACC-62 melanoma 86.2% | LOX IMVI melanoma 55% | SK-MEL-28 melanoma 95.1% | SK-MEL-2 melanoma 101% | EKVX NSCLC 74.1% | SN12C renal 49% | UO-31 renal 62.4% | TK-10 renal 110% | ACHN renal 86.9% | CAKI-1 renal 79.4% | A498 renal 81.3% | CCRF-CEM leukemia 77.9% | MOLT-4 leukemia 62.2%

Reference: PubChem BioAssay (NCI)
